From PubChem BioAssay (EPA / NIEHS)
Active and inactive are the calls of the source. The calls were made as follows: active = hit-call score of the fitted dose curve at least 0.9, where 1 is the maximum; inactive = score below 0.9.

read-out: Transforming Growth Factor (TGFB1), TGFB1 (gene 7040); assay: LTEA_HepaRG_TGFB1: Life Technologies and Expression Analysis (LTEA) Assay for Transforming Growth Factor (TGFB1) Transporter using HepaRG (AID 2283533); conditions: mRNA level, 48 h; actives raise or lower the signal
Protocol: LTEA_HepaRG is a cell based, multiplexed-readout assay that uses HepaRG, a human liver cell line, with measurements taken at 48 hours after chemical dosing on a 96-well plate.LTEA_HepaRG_TGFB1 is one of 102 assay component(s) measured in the LTEA HepaRG cell culture assay. It is a marker of Cell proliferation, survival, death.Data from the assay component LTEA_HepaRG_TGFB1 was analyzed into 1 endpoint. This assay endpoint, LTEA_HepaRG_TGFB1, was analyzed with bidirectional fitting relative to DMSO as the negative control and baseline of activity. Using a type of inducible reporter, measures of mRNA induction for gain or loss-of-signal activity can be used to understand regulation of transcription factor activity. To generalize the intended target to other relatable targets, this assay endpoint is annotated to the growth factor intended target family, where the subfamily is transforming growth factor beta.
A total of 1060 chemcials from the ToxCast library were tested in eight-point concentration-response experiments. Cell culture and cytotoxicity assays were conducted at Thermo Fisher Scientific's Custom Services facility (Madison, WI). A single lot of human HepaRG cells (Thermo Fisher Scientific, Frederick, MD) was used for the cell culture experiments. 96-well format collagen type I coated plates of human HepaRG cells were prepared using established methods. Briefly, cryopreserved HepaRG cells were thawed, plated at a density of approximately 100,000 cells/well in HepaRG Thaw, Plate, and General Purpose media (HPRG770, Thermo Fisher Scientific), and incubated for 48 hours. 0.5% DMSO was selected as vehicle control to balance the requisite need of DMSO in HepaRG cultures to maintain differentiation (for example, baseline metabolism, proportions of hepatocytes vs. cholangiocytes), while enabling further hepatic receptor pathway activation (for example, PXR and CAR) in response to chemical exposure. 48 hours after plating, the culture medium was replaced with HepaRG Serum-Free Incudtion Media. Cells were exposed to each test chemical in duplicate and maintained in CO2 incubators for another 48 hours. Chemical plates were thawed to room temperature and 200x concentrations of treatment groups were prepared. 8-point conentration-reponse curves were made with the highest exposure at 100 uM, followed by half-log dilutions, all in 0.5% DMSO. Each test plate contained variouse controls, induction positive controls (1mM phenobarbital), cytotoxicity positive controls ([…] aflatoxin B1), vehicle controls (0.5% DMSO), and total lysis controls (0.5% DMSO). Cell morphology images were taken using an Essen IncuCyte FLR automated microscope, with six 96-well plates imaged in about 24 minutes. Images were captured and exported and JPEG files. Spent culture media was transfered to black-well plates for the LDH assay, and remaining media was sorted at -80 C for later use. Cells were treated with RLT buffer and frozen until shipped for gene expression analysis. Total RNA was isolated from the cell suspension in 75 uL of Buffer RLT (Qiagen, Germantown, MD 20874) by Quintiles/Expression Analysis (Durham, NC) using a custom isolation procedure. Total RNA from each plate well was transferred to a preamplification plate. Fluidigm's 96.96 Dynamic ArrayTM (Fluidigm, Amsterdam, the Netherlands) technology was used for gene expression analyses by quantitative reverse transcription polymerase chain reaction (qRT-PCR, performed by Quintiles/Expression Analysis, Durham, NC)89. Standard TaqManTM Assays (Applied Biosystems/ThermoFisher Scientific, Foster City, CA) were used to assess the expression of 93 genes selected based on their selectivity and sensitivity to important hepatic receptors known to be modulated by environmental chemicals; importance in human hepatocyte functionality; and hepatotoxicity. […]

Row | Structure (SMILES) | outcome | AC50
1 | Nc1c(Cl)cc([N+](=O)[O-])cc1Cl | inactive | –
2 | Cc1ccn2nc(S(=O)(=O)Nc3c(F)cccc3F)nc2n1 | inactive | –
3 | O=C(O)c1cc(Oc2ccc(C(F)(F)F)cc2Cl)ccc1[N+](=O)[O-] | inactive | –
4 | O=c1ccc(=O)[nH][nH]1 | inactive | –
5 | COP(=O)(OC)C(O)C(Cl)(Cl)Cl (stereo not given) | inactive | –
6 | CCOP(=S)(OCC)Oc1cc(C)nc(C(C)C)n1 | inactive | –
7 | CCc1cccc(C)c1N(C(=O)CCl)C(C)COC (stereo not given) | inactive | –
8 | CCOC(=O)CC(SP(=O)(OC)OC)C(=O)OCC (stereo not given) | inactive | –
9 | S=C1NCCN1 | inactive | –
10 | Cc1nn(-c2cc(NS(C)(=O)=O)c(Cl)cc2Cl)c(=O)n1C(F)F | inactive | –
11 | CCCCSP(=O)(SCCCC)SCCCC | inactive | –
12 | CN(C)[C@@H]1C(=O)C(C(N)=O)=C(O)[C@@]2(O)C(=O)C3=C(O)c4c(O)cccc4[C@@](C)(O)[C@H]3[C@H](O)[C@@H]12 | inactive | –
13 | COc1ccc(C(=CC(=O)N2CCOCC2)c2ccc(Cl)cc2)cc1OC | inactive | –
14 | CCCSP(=O)(OCC)Oc1ccc(Br)cc1Cl (stereo not given) | inactive | –
15 | O=[N+]([O-])c1cc(C(F)(F)F)c(Cl)c([N+](=O)[O-])c1Nc1ncc(C(F)(F)F)cc1Cl | – | 79.7 µM (active)
16 | CCC(=O)Nc1ccc(Cl)c(Cl)c1 | inactive | –
17 | CCCCOC(=O)[C@@H](C)Oc1ccc(Oc2ccc(C#N)cc2F)cc1 | inactive | –
18 | CNC(=O)ON=C(SC)C(=O)N(C)C | inactive | –
19 | C#CCC1=C(C)C(OC(=O)C2C(C=C(C)C)C2(C)C)CC1=O (stereo not given) | inactive | –
20 | Cc1cc(C2CC2)nc(Nc2ccccc2)n1 | inactive | –

Row | Structure (SMILES) | outcome | AC50
21 | CC(=NC#N)N(C)Cc1ccc(Cl)nc1 | inactive | –
22 | N#CSCSC#N | inactive | –
23 | CC(C)N(C(=O)SCC(Cl)=C(Cl)Cl)C(C)C | inactive | –
24 | CCOP(=S)(OCC)Oc1ccc2c(C)c(Cl)c(=O)oc2c1 | inactive | –
25 | CSC1=N[C@@](C)(c2ccccc2)C(=O)N1Nc1ccccc1 | inactive | –
26 | CCOP(=S)(Oc1cnc(C(C)(C)C)nc1)OC(C)C (stereo not given) | inactive | –
27 | FC(F)C(F)(F)OCC(Cn1cncn1)c1ccc(Cl)cc1Cl (stereo not given) | – | 28.8 µM (active)
28 | CCOP(=S)(OCC)OC(Cl)C(Cl)(Cl)Cl (stereo not given) | inactive | –
29 | CCOP(=O)(SC(C)CC)N1CCSC1=O (stereo not given) | inactive | –
30 | COP(=O)(NC(C)=O)SC (stereo not given) | inactive | –
31 | CCc1cnc(C2=NC(C)(C(C)C)C(=O)N2)c(C(=O)O)c1 (stereo not given) | inactive | –
32 | CC(COc1ccc(Oc2ccccc2)cc1)Oc1ccccn1 (stereo not given) | inactive | –
33 | CNC(=O)ON=C(C)SC | inactive | –
34 | CC(C)[C@H](C(=O)O[C@H](C#N)c1cccc(Oc2ccccc2)c1)c1ccc(Cl)cc1 | inactive | –
35 | CCC(CC)Nc1c([N+](=O)[O-])cc(C)c(C)c1[N+](=O)[O-] | inactive | –
36 | CSc1nnc(C(C)(C)C)c(=O)n1N | inactive | –
37 | CC1=NNC(=O)N(/N=C/c2cccnc2)C1 | inactive | –
38 | Nc1nc(N)nc(NC2CC2)n1 | inactive | –
39 | COP(=O)(OC)OC(Br)C(Cl)(Cl)Br (stereo not given) | inactive | –
40 | C[Si](Cn1cncn1)(c1ccc(F)cc1)c1ccc(F)cc1 | – | 34.1 µM (active)
